Measurements: PubChem BioAssay (NCATS)
Records with an inconclusive call do not appear. Calls of active or inactive are those of the source. Calls come from the whole dose curve; as a rule, active = well fitted cell-killing curve with a large enough effect; inconclusive = small, poorly fitted or top-dose-only effect, or effect the other way; inactive = flat fitted curve, though single readings scatter.

Experiments:
Experiment in all cases: Primary qHTS to identify gynecologic anti-cancer compounds using libraries of approved drugs and bioactive compounds (AID 1345084); note: nearly all actives have a fitted effect of over 55% in size
[1] = test system: C33A; settings: Gynecologic cancer cell panel viability, ATPlite luminescence, 48 h; series mostly up to 57.5 µM
Summary of the method: (§1)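 Cytotoxicity screen measuring ATP content by luciferase luminescence. Each compound is applied at five concentrations for 48 h at 37 C with 5% CO2.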

[2] = test system: CAOV3; settings: Gynecologic cancer cell panel viability, ATPlite luminescence, 48 h; series mostly up to 57.5 µM
Summary of the method: as §1

[3] = test system: CASKI; settings: Gynecologic cancer cell panel viability, ATPlite luminescence, 48 h; series mostly up to 57.5 µM
Summary of the method: as §1

[4] = test system: Es-2; settings: Gynecologic cancer cell panel viability, ATPlite luminescence, 48 h; series mostly up to 57.5 µM
Summary of the method: as §1

[5] = test system: HeLa; settings: Gynecologic cancer cell panel viability, ATPlite luminescence, 48 h; series mostly up to 57.5 µM
Summary of the method: as §1

[6] = test system: PA-1; settings: Gynecologic cancer cell panel viability, ATPlite luminescence, 48 h; series mostly up to 57.5 µM
Summary of the method: as §1

[7] = test system: Tov-21-G; settings: Gynecologic cancer cell panel viability, ATPlite luminescence, 48 h; series mostly up to 57.5 µM
Summary of the method: as §1

[8] = test system: Tov112D; settings: Gynecologic cancer cell panel viability, ATPlite luminescence, 48 h; series mostly up to 57.5 µM
Summary of the method: as §1

[9] = test system: JEG-3; settings: Gynecologic cancer cell panel viability, ATPlite luminescence, 48 h; series mostly up to 57.5 µM
Summary of the method: as §1

[10] = test system: OV90; settings: Gynecologic cancer cell panel viability, ATPlite luminescence, 48 h; series mostly up to 57.5 µM
Summary of the method: as §1

[11] = test system: SKOV3; settings: Gynecologic cancer cell panel viability, ATPlite luminescence, 48 h; series mostly up to 57.5 µM
Summary of the method: as §1

[12] = test system: Hek293T; settings: Gynecologic cancer cell panel viability, ATPlite luminescence, 48 h, control line for the selectivity index; series mostly up to 57.5 µM
Summary of the method: as §1
% is set by controls: 0 for no effect and ±100 for the full control effect; potency is the fitted concentration of half-maximal effect.

CC(C)NCC(C(=O)N1CCN(c2ncnc3c2C(C)CC3O)CC1)c1ccc(Cl)cc1 (configuration not stated)
inactive: Potency [2] | Potency [3] | Potency [4] | Potency [5] | Potency [6] | Potency [8]
active: Potency [1] 3.98 µM | Potency [7] 0.794 µM

CS(=O)(=O)c1ccc(-c2nnc(/C=C/c3nnc(-c4ccc(C#N)cc4)o3)n2-c2ccccc2Cl)nc1
inactive: Potency [1] | Potency [2] | Potency [3] | Potency [4] | Potency [5] | Potency [9] | Potency [10] | Potency [6] | Potency [11] | Potency [7] | Potency [8]

COc1cc(OC)cc(C(=O)Nc2ccc(Cl)c(-c3nc4ccc(N(C)C)cc4[nH]3)c2)c1
inactive: Potency [1] | Potency [2] | Potency [3] | Potency [4] | Potency [5] | Potency [9] | Potency [6] | Potency [11] | Potency [7] | Potency [8]

CC1(C)CC[C@@]2(C(=O)O[C@@H]3O[C@H](CO)[C@@H](O)[C@H](O)[C@H]3O)C(C1)C1=CCC3[C@@]4(C)CC[C@@H](O[C@@H]5O[C@H](C(=O)O)[C@@H](O[C@@H]6OC[C@@H](O)[C@H](O)[C@H]6O)[C@H](O[C@@H]6OC[C@](O)(CO)[C@H]6O)[C@H]5O)C(C)(C)C4CC[C@@]3(C)[C@]1(C)C[C@H]2O (some centres not stated)
inactive: activity change, negative = cytotoxicity [1] -0.239% [at 11.6 µM] | activity change, negative = cytotoxicity [2] -43.7% [at 11.6 µM] | activity change, negative = cytotoxicity [3] -25.1% [at 11.6 µM] | activity change, negative = cytotoxicity [4] -7.12% [at 11.6 µM] | activity change, negative = cytotoxicity [12] 3.52% [at 11.6 µM] | activity change, negative = cytotoxicity [9] -1.03% [at 11.6 µM] | activity change, negative = cytotoxicity [10] -1.26% [at 11.6 µM] | activity change, negative = cytotoxicity [6] -34.8% [at 11.6 µM] | activity change, negative = cytotoxicity [11] -2.96% [at 11.6 µM] | activity change, negative = cytotoxicity [8] -29.7% [at 11.6 µM]

O=C1NC(=O)C(c2cn3c4c(cccc24)CCC3)C1c1c[nH]c2ccccc12 (configuration not stated)
inactive: Potency [2] | Potency [3]
active: Potency [1] 20 µM | Potency [4] 10 µM | Potency [5] 3.16 µM | Potency [6] 3.16 µM | Potency [8] 5.01 µM

FC(F)(F)c1cc(-c2ncn(/C=C\c3nnco3)n2)cc(C(F)(F)F)c1
active: Potency [4] 3.16 µM
inactive: Potency [1] | Potency [2] | Potency [3] | Potency [5] | Potency [10] | Potency [11] | Potency [7] | Potency [8]

C=C(C)C(=O)O[C@H]1C[C@@](C)(O)C(=O)CC(O)/C(C)=C\[C@H]2OC(=O)C(=C)[C@H]12 (some centres not stated)
inactive: Potency [1] | Potency [2] | Potency [3] | Potency [5] | Potency [12] | Potency [9] | Potency [10] | Potency [8]

CCCCNc1ccc(-c2ccc(CN3CCOCC3)cn2)c(NC2CCC(O)CC2)c1 (configuration not stated)
inactive: Potency [1] | Potency [3] | Potency [4] | Potency [12] | Potency [9] | Potency [10] | Potency [11] | Potency [7] | Potency [8]
active: Potency [2] 1.78 µM

CC(=O)OC1/C(C)=C/C(=O)C(OC(C)=O)C(C)(C)/C=C/C(C)C(=O)C2(OC(C)=O)CC(C)C(OC(=O)c3ccccc3)C12 (configuration not stated)
inactive: Potency [1] | Potency [2] | Potency [3] | Potency [5] | Potency [12] | Potency [9] | Potency [10] | Potency [11] | Potency [7] | Potency [8]

Cc1c[nH]c2nccc(Oc3c(F)cc(Nc4cc(Cl)nc(N)n4)cc3F)c12
inactive: Potency [1] | Potency [2] | Potency [3] | Potency [10]
active: Potency [4] 12.6 µM | Potency [5] 7.94 µM | Potency [8] 7.94 µM

Cc1ccc(-c2ccc3ncc4c(c3n2)n(C2CCN(C(=O)[C@H](C)O)CC2)c(=O)n4C)cn1
active: Potency [1] 0.282 µM | Potency [2] 0.708 µM | Potency [3] 0.794 µM | Potency [5] 1 µM | Potency [12] 0.355 µM | Potency [9] 7.08 µM | Potency [6] 0.631 µM | Potency [11] 1.41 µM | Potency [8] 0.0891 µM

CC[C@@H](N)CNc1ccnc(-c2cc(-c3cnn(C)c3)ccc2O)n1
inactive: Potency [2]
active: Potency [1] 8.91 µM | Potency [3] 3.98 µM | Potency [4] 20 µM | Potency [12] 11.2 µM | Potency [9] 12.6 µM | Potency [6] 7.94 µM | Potency [7] 8.91 µM | Potency [8] 10 µM

C=CC(C)(C)c1[nH]c2cc3c(cc2c1CC1NC(=O)C2=CCCN2C1=O)C=CC(C)(C)O3 (configuration not stated)
inactive: Potency [1] | Potency [2] | Potency [3] | Potency [5] | Potency [12] | Potency [9] | Potency [10] | Potency [11] | Potency [7] | Potency [8]

CO[C@H]1C[C@@H]2CC[C@@H](C)[C@@](O)(O2)C(=O)C(=O)N2CCCC[C@H]2C(=O)O[C@H]([C@H](C)C[C@@H]2CC[C@H](n3cnnn3)[C@H](OC)C2)CC(=O)[C@H](C)/C=C(\C)[C@@H](O)[C@@H](OC)C(=O)[C@H](C)C[C@H](C)/C=C/C=C/C=C/1C
inactive: Potency [1] | Potency [2] | Potency [3] | Potency [4] | Potency [5] | Potency [9] | Potency [10] | Potency [6] | Potency [11] | Potency [8]

COc1ncc2cc(C(=O)Nc3cc(C(=O)NCc4cccc(Cl)c4)ccc3Cl)c(=O)[nH]c2n1
inactive: Potency [1] | Potency [2] | Potency [3] | Potency [4] | Potency [12] | Potency [9] | Potency [10] | Potency [6] | Potency [11]
